Data on 56 compounds can be found in PubChem BioAssay AID652257 (The Scripps Research Institute Molecular Screening Center, 2013).

Out of some 370,000 compounds screened, about 4,800 (1.3%) were called active. The sample as a whole holds a higher share of actives than the screen did. Values without a mark were called inactive.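 How the source made its calls: active means inhibition above about 21% made by adding two undisclosed values (limit read from the data); inactive means the rest.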

In the test the target is Protein arginine N-methyltransferase 1 (Homo sapiens) (UniProt Q99873). As to the kind of experiment: PRMT1 methyltransferase inhibitors, primary screen, biochemical, fluorescence polarization (AID 652257). The note with it: recombinant PRMT1, activity-based probe fluorescence polarization; at 2.79 µM; active compounds read high. (Fluorescence polarisation rises when a labelled molecule tumbles more slowly, as on binding a larger partner.)
Protein arginine N-methyltransferase 1 (Homo sapiens), sequence (Q99873 whole entry, looked up): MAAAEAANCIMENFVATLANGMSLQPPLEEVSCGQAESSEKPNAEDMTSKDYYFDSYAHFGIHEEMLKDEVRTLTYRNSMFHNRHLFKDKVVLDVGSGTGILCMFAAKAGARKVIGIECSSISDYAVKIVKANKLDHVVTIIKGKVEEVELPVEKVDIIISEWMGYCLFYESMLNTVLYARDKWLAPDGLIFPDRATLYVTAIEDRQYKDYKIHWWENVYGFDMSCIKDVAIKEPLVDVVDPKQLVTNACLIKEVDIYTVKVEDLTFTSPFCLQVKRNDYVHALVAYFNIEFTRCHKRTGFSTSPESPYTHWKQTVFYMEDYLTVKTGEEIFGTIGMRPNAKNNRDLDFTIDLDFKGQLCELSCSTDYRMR
The inhibition is the drop in the measured response relative to a control, in per cent. Consider `Nc1nnc(SCC(=O)NCC(=O)Nc2ccc(F)c(F)c2F)s1`, for which the inhibition was 0.28%.
Consider `O=C(C1CCN(S(=O)(=O)c2ccccc2)CC1)N1CCN(C2CCCCC2)CC1`, for which the inhibition was -0.34%.
As for `Cc1cc(C)cc(C(=O)NC2C(=O)N3C(C(=O)O)=C(CSc4nnc(C)s4)CSC23)c1` (stereo unspecified), the inhibition was 39.9% (active).
Take `Cc1cc(C)c(/C=C2\C(=O)Nc3ccccc32)[nH]1`: the inhibition is 64.8% (active).
Take `Cc1nnc(SC(C(=O)Nc2cc(Cl)cc(Cl)c2)c2ccccc2)[nH]c1=O` (stereo unspecified): the inhibition was 11.5%.
`Cc1ccc(-c2ccc(/C=C(\C#N)C(N)=S)o2)c([N+](=O)[O-])c1`: the inhibition was 34.7% (active).
Regarding `CC(=O)c1ccc(Cc2ncc(C(F)(F)F)cc2Cl)s1`, the inhibition was 1.39%.
Regarding `CCOC(=O)c1ccc(N2C(=O)CC(Sc3nc(O)c(CC)c(=O)[nH]3)C2=O)cc1` (stereo unspecified), the inhibition was -0.27%.
For `Clc1ccc(C(Cn2ccnc2)OCc2ccsc2Cl)c(Cl)c1` (stereo unspecified), the inhibition is 1.55%.
With `O=C(COC(=O)c1ccc2ncsc2c1)Nc1ccc(Cl)cc1`, the inhibition is 14.3%.
Consider `COc1cccc(CNC(=O)C2CCCN(c3nc4ccccc4o3)C2)c1OC` (stereo unspecified), for which the inhibition is -1.5%.
As to `C[C@@H](NC(=O)OC(C)(C)C)c1nnc(S(=O)(=O)Cc2ccccc2)o1`, the inhibition was 21.3% (active).
In the case of `O=C(NCCOc1cccnc1)c1ccc(OC2CCN(Cc3ccccn3)CC2)cc1` it was 3.52%.
Turning to `Clc1ccc(C2=CSC3=Nc4cccc5cccc(c45)N23)cc1`, the inhibition is 22.6% (active).
`O=C(CCN1C(=O)c2ccccc2C1=O)NCCCn1ccnc1`: the inhibition was 1.79%.
With `COC(=O)c1ccc(NCc2cc(O)ccc2O)cc1`, the inhibition is 28.5% (active).
As to `O=C1C(=O)N(Cc2ccc(-c3ccsc3)cc2)c2ccc(OC(F)(F)F)cc21`, the inhibition was -4.19%.
For the compound `CN[C@H]1C[C@H]2c3[nH]c4c(-c5ccccc5)cccc4c3CCN2C(=O)[C@H]1[C@H](C)O`, the inhibition is 6.14%.
Next, `COc1ccc(Cl)cc1-n1c(=S)sc2c(=O)n(-c3ccc(F)cc3)c(SCC(=O)O)nc21`: 4.71%; `O=C(COc1cc(Cl)c(Cl)cc1Cl)NCCc1ccccn1`: -6.02%.
Regarding `Cc1ccccc1NC(=O)CSC1=NCCN1`, the inhibition was 9.55%.
In the case of `C=C(C)C#CC(Cc1ccccc1)NCC1CC1` (stereo unspecified) it was 7.99%; in that of `Cc1ccc(S(=O)(=O)N2CCN(C(=O)c3ccccc3-c3nc4ccccc4s3)CC2)c(C)c1`, 6.86%; in that of `S=c1ccc2ccccc2[nH]1`, 41.1% (active).
Consider `CC(=O)NC(CC(=O)O)c1ccc(F)cc1` (stereo unspecified), for which the inhibition was 0.13%.
With `CN(C)S(=O)(=O)c1ccc(Cl)c(NC(=O)COC(=O)CC(NC(N)=O)c2ccc(Cl)cc2)c1` (stereo unspecified), the inhibition was -6.61%.
On to `O=S(=O)(c1ccc2c(c1)OCCO2)N1CCc2ccccc21`, for which the inhibition was -3.53%.
As for `COCCCNC(=O)CC1C[C@H](C(=O)N2CCCCC2)[C@@]2(CCc3ccccc3)c3[nH]c4ccccc4c3CCN2C1=O` (stereo partly specified), the inhibition is -2.68%.
As to `O=S(=O)(c1ccc(SCc2ccc(Br)cc2)nc1)N1CCOCC1`, the inhibition was 0.76%.
In the case of `C/C(CC(=O)N1CCN(C=O)CC1)=N\NC(=O)c1ccc(Br)cc1`, the inhibition is 2.11%.
Consider `O=[N+]([O-])c1ccc(NC(=S)N2CCN(c3ccccn3)CC2)cc1`, for which the inhibition was -0.91%.
`CCC(=O)Nc1c(S(=O)(=O)c2ccccc2)c2nc3ccccc3nc2n1Cc1ccccc1`: the inhibition was 0.02%.
As to `COc1ccc(OCC(=O)OCCN(C)C)cc1`, the inhibition was -3.78%.
For `O=C(NCc1cccnc1)c1cnc2ccccc2n1`, the inhibition is -0.09%.
For `CN(C)c1ccc(N/C=C/C(=O)C(F)(F)F)cc1`, the inhibition is 36.9% (active).
Next, `COc1ccc(C(C#N)Nc2ccccc2C)cc1` (stereo unspecified): 1.86%; `COC(=O)C1CN(CCc2ccccc2)CCS(=O)(=O)N1Cc1ccc(F)cc1` (stereo unspecified): 0.22%; `CC1(C)NC(=O)N(CC(=O)Nc2ccc(-c3ccccc3)cc2)C1=O`: -1.42%.
Turning to `O=S(=O)(NC1CC1)c1ccc(F)c(F)c1`, the inhibition was 0.17%.
For `COCCN1C(=O)C(=O)/C(=C(/O)c2ccc(S(=O)(=O)N3CCCCC3)cc2)C1c1ccc(OC)c(OC)c1` (stereo unspecified), the inhibition was -2.03%.
`O=c1[nH]c2c(c(=O)n1-c1ccccc1)CCO2`: the inhibition is 3.18%.
Take `CC(C)N1CCCCC(NC(=O)c2ccc3ccccc3c2)C1=O` (stereo unspecified): the inhibition was 1.16%.
With `COc1cccc(N2CCN(C3CC(=O)N(c4ccc(Cl)cc4)C3=O)CC2)c1` (stereo unspecified), the inhibition was 17%.
Regarding `Cc1cccc(NC(=O)C[C@H]2CC[C@H]3[C@@H](COc4ccc(NC(=O)Nc5ccccc5)cc4C(=O)N3C)O2)c1`, the inhibition is 0.26%.
Next, `Cc1cc(C(=O)Nc2ccc(C)c(S(=O)(=O)N3CCOCC3)c2)c2ccccc2n1`: 0.88%; `COc1ccc(C(=O)OCCN(C)C2CN(Cc3cn(Cc4cccc(C)c4)nn3)S(=O)(=O)C2)cc1OC` (stereo unspecified): -3.17%.
As to `COC(=O)[C@]12C[C@H](CC(=O)N3CCN(C(=O)C4CC4)CC3)C(=O)N(CCC3=CCCCC3)C1=C[C@H](C(C)C)O[C@@H]2C1CC1`, the inhibition was 1.61%.
Next, `CCC(=O)Nc1ccc2c(c1)C(=O)N(C)[C@@H]1CC[C@@H](CC(=O)NCCc3ccccc3)O[C@H]1CO2`: 1.16%.
As to `Cc1cc(C)cc(C(=O)N2CCN=C2SCc2ccc([N+](=O)[O-])cc2)c1`, the inhibition was -6.78%.
`CC1=CC(C)(C)Nc2ccc(OC(=O)CN3C(=O)C4CCCCC4C3=O)cc21` (stereo unspecified): the inhibition was 0.85%.
As for `Cc1nc(NC(=O)C(C)(C)C)sc1[N+](=O)[O-]`, the inhibition is -3.06%.
As for `O=C(Cn1nc(C(=O)O)c2ccccc2c1=O)Nc1ccc(F)cc1`, the inhibition is 2.28%.
On to `Cc1cc(C)cc(NC(=O)N2CCC(N(C)CCC(C)C)CC2)c1`, for which the inhibition was -0.26%.
Turning to `COc1ccc(Cl)cc1-c1cc(C(=O)Nc2cc(OC)c(OC)c(OC)c2)[nH]n1`, the inhibition was -1.28%.
Take `CCC(=C/c1sc2ccc3ccccc3c2[n+]1C)/C=C1\Sc2ccc3ccccc3c2N1C`: the inhibition is 75.6% (active).
On to `CC(=O)N(C1=C(Cl)C(=O)c2ccccc2C1=O)c1ccc(C(=O)O)cc1`, for which the inhibition was 87.5% (active).
